For 13 compounds, growth results are on record in PubChem BioAssay (NCI).

About 83,000 compounds went through this panel and 20% of them were active in at least one assay; those are over-represented in the sample as a whole.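 Cell lines were cultured in 96-well plates, exposed to a single compound concentration, and assessed for percent growth 48 hours later.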 Unmarked numbers belong to inactive results. The source made the active and inactive calls. The calls were made as follows: active = growth percent below 10; inactive = the rest.

Assay in all cases: NCI-60 one-dose screen, 48 h (100 = growth as untreated, 0 = no growth, -100 = all killed)
For assay [1], the system named is HCT-15 colon. The conditions noted are these: 10 µM unless noted.
Assay [2] has as its system SNB-75 CNS. The conditions noted are these: 10 µM unless noted.
Assay [3] has as its system SNB-19 CNS. As to conditions: 10 µM unless noted.
The test system of assay [4] is U251 CNS. As to conditions: 10 µM unless noted.
Assay [5] deals with PC-3 prostate. The conditions noted are these: 10 µM unless noted.
Assay [6] has as its system SK-MEL-5 melanoma. The conditions noted are these: 10 µM unless noted.
The subject of assay [7] is UACC-62 melanoma. The conditions noted are these: 10 µM unless noted.
For assay [8], the system named is LOX IMVI melanoma. As to conditions: 10 µM.
The subject of assay [9] is SK-MEL-28 melanoma. The conditions noted are these: 10 µM unless noted.
Assay [10] has as its system EKVX NSCLC. As to conditions: 10 µM unless noted.
Assay [11] has as its system SN12C renal. As to conditions: 10 µM unless noted.
Assay [12] concerns UO-31 renal. As to conditions: 10 µM unless noted.
Assay [13] has as its system TK-10 renal. As to conditions: 10 µM unless noted.
Assay [14] relates to ACHN renal. The conditions noted are these: 10 µM unless noted.
For assay [15], the system named is CAKI-1 renal. As to conditions: 10 µM unless noted.
The test system of assay [16] is A498 renal. As to conditions: 10 µM unless noted.
Assay [17] relates to CCRF-CEM leukemia. The conditions noted are these: 10 µM unless noted.
Assay [18] relates to MOLT-4 leukemia. As to conditions: 10 µM unless noted.
In assay [19] the test system is SK-MEL-2 melanoma. The conditions noted are these: 10 µM unless noted.

On to `O=C(OC1CCCC1)c1ccccc1Cl`, for which the growth in [1] was 111%; in assay [2], 90.3%; in assay [3], 105%; in [4] it was 101%; in assay [5] it was 95.7%; in assay [6] it was 108%. Besides, the growth is 99.2% in assay [7]; 97% in assay [8]; 107% in assay [9]; 111% in [10]; 108% in assay [11]; 93.2% in [12]. Further, the growth in assay [13] was 100%; in [14], 104%; in [15], 101%; in assay [16], 86.6%; in assay [17], 107%; in assay [18] it was 110%.
Turning to `C#CC(O)c1ccccc1` (stereo not drawn), the growth in [1] is 103%; in assay [2], 103%; in assay [3], 104%; in assay [4], 97.2%; in assay [6] it was 97.8%; in assay [7] it was 103%. For the same compound, the growth was 103% in [8]; 109% in assay [9]; 106% in assay [19]; 103% in [10]; 104% in [11]; 101% in [12]. Further, the growth in assay [13] is 99.5%; in assay [14] it was 104%; in assay [15], 103%; in [16], 94.2%; in [18], 99.4%.
As for `Nc1ccc(F)c(Cl)c1F`, the growth in [1] was 111%; in assay [2] it was 89.3%; in assay [3], 110%; in assay [4], 116%; in assay [5], 84.1%; in assay [7], 103%. Besides, the growth was 95.3% in assay [8]; 109% in assay [9]; 108% in assay [19]; 107% in assay [10]; 104% in [11]; 98.7% in assay [12]. Besides, the growth was 108% in [13]; 106% in assay [14]; 97.5% in assay [15]; 95% in [16]; 99.4% in assay [17]; 108% in assay [18].
For the compound `O=C(CCl)Oc1ccc([N+](=O)[O-])cc1`, the growth in assay [1] was 110%; in assay [2] it was 91.2%; in [3], 115%; in [4], 106%; in assay [5], 89.9%; in [6] it was 103%. Further, the growth was 114% in assay [7]; 98.1% in [8]; 114% in assay [9]; 112% in [10]; 116% in [11]; 60.8% in [12]. In addition, the growth in [13] is 109%; in assay [14], 109%; in assay [15], 124%; in assay [16], 133%; in assay [17], 95.9%; in assay [18], 105%.
On to `O=[n+]1ccn([O-])c2ccccc21`, for which the growth was 110% in [1]; 92% in assay [2]; 102% in assay [3]; 92.1% in assay [5]; 93.2% in assay [6]; 97.4% in assay [8]. Moreover, the growth in assay [9] is 108%; in assay [19] it was 120%; in [10], 104%; in [11] it was 97.4%; in [12] it was 88.6%; in assay [13], 98.3%. Besides, the growth in [14] is 104%; in assay [15], 96.2%; in [16], 81%; in [17], 17.7%; in assay [18], 102%.
As for `CC(C)NC(=O)OCc1c(COC(=O)NC(C)C)c(-c2ccc(Cl)cc2)n2c1CCC2`, the growth was 58.4% in assay [1]; 34.1% in assay [2]; 57.9% in [3]; 49% in assay [4]; 68.2% in [5]; 68.1% in assay [6]. Besides, the growth was 30.5% in assay [8]; 84.7% in assay [9]; 94.4% in assay [19]; 76.6% in assay [10]; 50.6% in [12]; 57.6% in [13]. The growth was 11.1% in assay [14]; 6.56% (active) in assay [15]; 44.5% in assay [16]; 51.5% in [17]; 21.9% in [18].
Turning to `C/C(O)=C(/C=N/C(=S)Nc1ccccc1)C(=O)Nc1ccccc1C`, the growth was 96.7% in [1]; 92.4% in assay [2]; 93.9% in assay [3]; 95.4% in assay [4]; 86.5% in [5]; 93.9% in assay [6]. Also, the growth in [7] was 79.4%; in [8], 94.4%; in assay [9], 110%; in assay [19], 114%; in assay [10] it was 96.6%; in assay [11] it was 94.8%. In addition, the growth in assay [12] is 89.7%; in [13] it was 110%; in [14] it was 103%; in [15], 101%; in [16] it was 86.1%; in assay [17], 90.9%. Moreover, in [18], the growth was 96.9%.
As for `CCOC(=O)CNC`, the growth in [1] was 99.1%; in [2], 83.4%; in assay [3], 100%; in [4] it was 89.4%; in [5], 93.9%; in assay [6], 101%. Besides, the growth in assay [7] was 94.8%; in [8], 95.6%; in [9], 105%; in [19] it was 117%; in [11] it was 96.4%; in assay [12] it was 107%. In addition, the growth was 126% in assay [13]; 91.1% in [14]; 94.6% in assay [15]; 83.1% in [16]; 92.3% in assay [17]; 103% in assay [18].
For `O=S(=O)(O)c1cccc2cccnc12`, the growth was 117% in assay [1]; 98.2% in assay [2]; 106% in [3]; 86.8% in assay [5]; 107% in [6]; 109% in assay [7]. The growth was 107% in [8]; 97.3% in assay [9]; 108% in assay [19]; 110% in assay [10]; 103% in assay [11]; 76.8% in assay [12]. For the same compound, the growth in assay [13] is 118%; in assay [14] it was 111%; in assay [15] it was 96.1%; in assay [16] it was 104%; in assay [17], 103%; in assay [18] it was 100%.
On to `O=S1(=O)c2ccccc2Oc2ccccc21`, for which the growth was 101% in assay [1]; 80.5% in assay [2]; 104% in assay [3]; 94% in assay [4]; 92.7% in assay [5]; 108% in assay [6]. In addition, the growth in assay [7] is 102%; in assay [8], 102%; in [9], 99.4%; in [19] it was 100%; in assay [11] it was 96.8%; in [12], 93.9%. Besides, the growth in assay [13] is 101%; in [15], 92.9%; in assay [16], 99.7%; in assay [17], 127%; in assay [18], 111%.
For `O=C(NCc1ccco1)Nc1cccc2c(NC(=O)NCc3ccco3)cccc12`, the growth in assay [1] is 99.2% [100 µM]; in [2], 49.7% [100 µM]; in assay [3] it was 52.6% [100 µM]; in assay [5], 42.9% [100 µM]; in [6], 90% [100 µM]; in assay [7], 96.6% [100 µM]. In addition, the growth in [9] was 91.3% [100 µM]; in [19], 78.2% [100 µM]; in [10] it was 116% [100 µM]; in [11], 33.9% [100 µM]; in assay [12], 103% [100 µM]; in assay [13], 131% [100 µM]. The growth in assay [14] was 106% [100 µM]; in assay [15] it was 100% [100 µM]; in assay [16] it was 110% [100 µM]; in [17] it was 44.7% [100 µM]; in [18] it was 59.1% [100 µM].
On to `CCN(CC)CCN1CNC(=S)NC1`, for which the growth was 106% in assay [1]; 107% in assay [2]; 104% in [3]; 105% in assay [4]; 101% in assay [5]; 104% in assay [6]. Further, the growth in assay [7] is 105%; in [8], 95.8%; in [9], 114%; in [19] it was 95.1%; in assay [11] it was 98.4%; in [12] it was 83.7%. Also, the growth in [13] is 103%; in [14], 102%; in assay [15] it was 106%; in assay [16] it was 105%; in assay [17] it was 97.8%; in assay [18], 97.1%.
In the case of `CC(C)(C)CC1(C)NC(=O)NC1=O` (stereo not drawn), the growth in assay [1] was 110%; in assay [2] it was 83.8%; in assay [3], 110%; in assay [4], 111%; in assay [5], 106%; in [6] it was 108%. The growth was 102% in [8]; 116% in [9]; 166% in assay [19]; 108% in assay [10]; 100% in assay [12]; 125% in [13]. Further, the growth in assay [14] was 109%; in assay [16], 120%; in assay [17], -59.7% (active); in [18] it was 93.2%.
